The list is not random: actives were taken first. Their share in the collection is about 19%.
HT1080NT lethal: kills 2HG-producing HT-1080-NT fibrosarcoma cells. HT-1080-NT fibrosarcoma viability, CellTiter-Glo ATP luminescence, 48 h. Potency, µM (series often up to 46.1 µM), usual class: cytotoxic. hit rate 1.6% among 360,000. AID 686970;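 note: NT is the 2HG producing partner of a matched IDH1 knockdown line; nearly all actives have a fitted effect of over 55% in size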
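Viability by CellTiter-Glo luminescence after 48 h compound exposure at 37C of HT-1080-NT cells (750/well, RPMI, 5% FBS). % activity scaled between DMSO wells and medium-only wells, then curve-fitted and categorized by curve class.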
IL-1B inflam inh: inflammasome signaling inhibition, IL-1 beta readout; hit rate 4.7% among 360,000; THP-1 LPS/ATP IL-1B secretion, AlphaLISA, 16 h; stronger effect = lower value; activity change, % at 57.5 µM; in the data active = activity change below about -50%; inconclusive = mostly about -30% to -49%
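Secreted IL-1B measured by AlphaLISA bead assay after 16 h compound exposure of THP-1 cells; compounds (final up to 57.5 uM) added 1 h before LPS (250 ng/mL) and ATP (1.25 mM) stimulation; lower signal means less secretion.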
HT1080 IDH1KD tx: kills HT-1080 cells with IDH1 knockdown; HT-1080 IDH1 knockdown viability, ATP luminescence, 48 h; Potency, µM (highest dose often 46.1 µM), usual class: cytotoxic; hit rate 2% among 360,000; AID 686971
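CellTiter-Glo luminescence after 48 h compound exposure at 37 degrees C of IDH1-knockdown HT-1080 cells in 5% FBS RPMI. %Activity scaled between DMSO wells and cell-free media wells, with curves fitted and assigned curve classes.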
TDP1 cell CPT: growth inhibition of DT40 Tdp1-/-;hTDP1 cells with camptothecin (screen for TDP1 inhibitors) | chicken DT40 Tdp1-/-;hTDP1 cells + 20 nM CPT, ATP luminescence, 48 h | Potency, µM (doses to about 46.2 µM), actives largely listed as inhibitors | hit rate 12% among 420,000 | AID 686979; note: nearly all actives have a fitted effect of over 55% in size
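Cell growth measured by CellTiter-Glo luminescence after a minimum 48 h, 37 C compound exposure with 20 nM CPT in Tdp1-knockout DT40 cells stably expressing hTDP1, seeded 400/well; qHTS titration format.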
DT40 TDP1 no CPT: qHTS for Inhibitors of human tyrosyl-DNA phosphodiesterase 1 (TDP1): qHTS in cells in absence of CPT | Potency, µM (series often up to 46.2 µM), actives largely listed as inhibitors | hit rate 15% among 420,000 | DT40 Tdp1-/- hTDP1 cells, no CPT, ATP luminescence, 48 h; note: nearly all actives have a fitted effect of over 55% in size
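Cells were dispensed at 400 per well, compounds added by pin tool, plates incubated ≥48 hr at 37 °C, then CellTiter-Glo added for 30 min at room temperature before luminescence reading. Line: DT40 Tdp1-/- complemented with hTDP1; camptothecin omitted.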
A number is an active result; . = inactive; ? = inconclusive; / = not tested or not shown; [ ] = another dose, or the depositor's remark. Unless noted, calls come from the whole dose curve; as a rule, active = well fitted curve in the direction sought with a large enough effect; inconclusive = small, poorly fitted or top-dose-only effect, or another doubt; inactive = no such curve, though single readings can be large; an effect the other way counts as inactive or inconclusive.

SMILES	HT1080NT lethal	IL-1B inflam inh	HT1080 IDH1KD tx	TDP1 cell CPT	DT40 TDP1 no CPT
CCNC(=O)CC1SC(=Nc2ccc(C)c([N+](=O)[O-])c2)N(C)C1=O (centres undefined)	.	.	.	.	?
CCOC(=O)c1c(NC(C)=O)sc2c(OCC(O)CNC(C)(C)C)c(Br)ccc12 (centres undefined)	?	-71.9	.	?	10.3µM
Cc1ccc(-c2nc(CNC(=O)NC3CCCCC3)c(C)o2)cc1	/	/	/	.	.
CC(OC(=O)C1CCCCC1)C(=O)Nc1cccc([N+](=O)[O-])c1 (centres undefined)	.[9.24 µM]	.	.	?	.
CC1(C(=O)Nc2ccc3c(c2)OCCO3)CCN1C(=O)c1ccco1 (centres undefined)	?	.	.	.	.
N#C/C(=C\c1ccc(N2CCOCC2)c([N+](=O)[O-])c1)c1nc2ccccc2[nH]1	.	-103.9	.	25.9µM	14.6µM
O=C(Nc1ccc2nc(SCC(=O)N3CCOCC3)sc2c1)c1ccc(Br)cc1	/	/	/	?	2.31µM
CCNC(=O)C12CCC(C)(C(=O)O1)C2(C)C (centres undefined)	.	.	.	.	.
CC[C@]1(C(=O)OC)[C@H]2C(=O)N(Cc3ccccc3)C(=O)[C@H]2[C@H]2CN=C(SC)N21	.	.	.	.	.
Cc1ccc(Nc2nc(Nc3ccc(C)cc3)nc(SC3=NCCS3)n2)cc1	10µM	.	?	?	18µM
Cc1cc(F)ccc1S(=O)(=O)N1CCCOC1CNC(=O)C(=O)NCc1ccncc1 (centres undefined)	.	.	.	.	.
Cc1nc(Nc2ccccc2)sc1C	.	.	.	.	.
COc1ccc(C2CC(c3ccccc3)Nc3nc(NC(=O)c4cccs4)nn32)cc1 (centres undefined)	.	.	.	.	.
c1ccc(C(Cc2nc(-c3ccncc3)no2)c2ccccc2)cc1	.	.	.	18µM	?
CC/C(=N\Nc1ccc([N+](=O)[O-])cc1)c1ccccc1	.	-51	.	?	?
CN(C)c1ccnc2sc3c(SCc4ccc(Cl)cc4)ncnc3c12	.	.	.	16µM	13µM
CCCC(=O)Nc1nnc([C@H]2C[C@H](O)[C@@H](CO)O2)s1	.	.	.	.	.
O=C(N/N=C/C(Cl)=C/c1ccccc1)c1ccccc1F	.	-69.5	.	?	?
CCOc1ccc(C(CC(=O)O)NS(=O)(=O)c2ccc(C)cc2)cc1OC (centres undefined)	.	.	.	20.6µM	?
Clc1ccc(/C=N/Nc2ncnc3ccccc23)cc1Cl	.	.	.	21µM	21µM
COc1ccc(Nc2c3c(nc4ccc(NC(=O)/C=C/c5cccc(OC)c5OC)cc24)CCCC3)cc1OC	/	/	/	2.3µM	4.6µM
Cc1cc(C)nc(/N=C(\N)Nc2cccc([N+](=O)[O-])c2)n1	.	-97	.	?	?
COc1ccc(-c2noc(N3CCC(C(=O)Nc4ccc(C)c(F)c4)CC3)n2)cc1OC	/	/	/	?	16µM
O=C(NC(=S)NC12CC3CC(CC(C3)C1)C2)c1ccc(F)cc1	.	.	.	?	23.1µM
Cc1csc(NC(=O)C(NC(=O)c2ccccc2F)C(C)C)n1 (centres undefined)	.	.	.	?	21µM
SMILES	HT1080NT lethal	IL-1B inflam inh	HT1080 IDH1KD tx	TDP1 cell CPT	DT40 TDP1 no CPT
CC(C)N1CCN(Cc2cc(F)ccc2-n2cccn2)CC1CCO (centres undefined)	.	.	.	.	.
Cn1c(CSCc2ccc(Cl)c(Cl)c2)n[nH]c1=S	.	.	.	?	23.1µM
Cc1ccc(CN2C3=NCCN3c3ccccc32)cc1	.	?	.	?	?
CC1(C)C(=O)Nc2ccccc2N1C(=O)COC(=O)COc1ccc(C#N)cc1	.	.	.	.	.
Nn1cnnc1N/N=C/c1ccc(F)cc1	?	.	?	?	.
O=C(CCS(=O)(=O)c1ccccc1)Nc1ccc2c(c1)OCO2	.	.	.	.	.
Cc1ccc(-n2c(N)c(C(N)=O)sc2=S)c(C)c1	.	.	.	?	26µM
CCCNC(=O)c1ccc2c(c1)sc1nc(-c3ccc(C)cc3)cn12	/	/	/	5.8µM	5.8µM
CN1[C@@H](Cc2ccccc2)COc2cc(N3CCSCC3)ccc2S1(=O)=O	.	.	.	?	16µM
O=C(NC1CCN(Cc2ccccc2)CC1)c1ccccc1	.	.	.	.	.
Cc1ccc(S(=O)(=O)N2CCCCC2)cc1NC(=O)c1cccs1	.	.	.	26µM	.
O=C(Nc1ccc(Oc2ccccc2)cc1)C1CCCO1 (centres undefined)	.	.	.	.	.
